Records with an inconclusive call do not appear. A number with no mark means an inactive call. Active and inactive are the calls of the source. Calls follow the shape of the dose curve; as a rule, active = well fitted cell-killing curve with a large enough effect; inconclusive = small, poorly fitted or top-dose-only effect; inactive = flat fitted curve, though single readings scatter.
assay: OV-KATE Cancer Cell Toxicity qHTS against the NCATS CANVASS Library (AID 1347345); settings: OV-KATE cells viability, CellTiter-Glo luminescence, 72 h; series mostly up to 38.3 µM; activity change, negative = cytotoxicity: at the top concentration
Source text: Natural products and their derivatives continue to be wellsprings of nascent therapeutic potential. However, many laboratories have limited resources for biological evaluation, leaving their previously isolated or synthesized compounds largely or completely untested. To address this issue, the Canvass library of natural products was assembled (https://tripod.nih.gov/canvass), in collaboration with academic and industry researchers, for quantitative high-throughput screening (qHTS) across a diverse set of cell-based and biochemical assays. The pure (>85% purity by liquid chromatography/mass spectrometry [LC/MS]) Canvass library of 346 natural products were submitted by 45 academic laboratories and companies around the world. We collected pure natural products to circumvent deconvolution and structure elucidation due to time and resource limitations. The library was formatted into 1536-well plates and evaluated in 50 qHTS (in an 11-pnt concentration series) bioassays with broad scope of disease-relevant mechanisms. The resulting data set from 50 different assays was then systematically analyzed to identify overall trends and specific natural products with interesting biological activities. Reported herein are the results of each individual qHTS and their corresponding assay protocol. National Center for Advancing Translational Sciences (NCATS), Rockville, MD National Institute of Health (NIH), Bethesda, Maryland
Cancer Cell Toxicity protocol for cell lines COV-362, OV-KATE, OV-SAHO, UWB1.289, UWB1.289-WTBRCA1, HEK-293, HPAF-II, Panc-1005, SW1088, or U-118MG. 1. In a 1536 well, white solid bottom tissue culture plates (Corning 7494), corresponding cells (COV-362, OV-KATE, OV-SAHO, UWB1.289, UWB1.289-WTBRCA1, HEK-293, HPAF-II, Panc-1005, SW1088, or U-118MG) were dispensed in each well at a final concentration of 1000 cells / well (6uL volume) using the Multidrop Combi (Thermo Fisher Scientific) dispenser. 2. The plates were incubated for 4 hours at 37 degrees C/5% CO2/95% Rh. 3. Compounds were pin transferred (~23nL volume) via Wako Pin-tool (Wako Automation, Richmond VA) equipped with a 1536 pin head. The assay plates were treated with compounds in an 11-pnt concentration series with a final concentration range of […] to 85uM. 4. Bortezomib was used as a single dose control (0.5mM column 4, rows 1 - 32) at a final concentration of 1.9uM and as a 16pnt titration (1mM; 1:2 dilution; 16-points; n = 2; column 3, rows 1 - 32) with final concentration range of 0.1nM - 3.8uM. 5. The assay plates were incubated for 72 hours at 37 degrees C/5% CO2/95% Rh. 6. 3uL CellTiter-Glo detection reagent was then added to the plates (columns 2 - 48, rows 1 - 32) and incubated at room temperature for additional 15min. 7. Luminescence signal was acquired via the ViewLux plate reader (PerkinElmer) using a clear filter, 2 second exposure and 2x binning settings.
% is scaled to controls: 0 for no effect and ±100 for the full control effect; potency is read from the fitted curve at half-maximal effect.

| SMILES | activity change, negative = cytotoxicity | Potency |
| --- | --- | --- |
| C=C1[C@@H](C)[C@H]2[C@H](Cc3ccccc3)NC(=O)[C@]23OC(=O)/C=C/[C@H](O)CCC[C@@H](C)C/C=C/[C@H]3[C@@H]1O | -22.6% |  |
| C[C@]12CC(O)C3[C@@H](CCC4C[C@@H](O)CC[C@@]43CO)[C@@]1(O)CCC2C1=CC(=O)OC1 (stereo not given in full) | -7.96% |  |
| CN(C)Cc1c[nH]c2ccccc12 | -4.13% |  |
| CNCCc1ccccc1 | -1.42% |  |
| O=C(c1ccccc1O)c1[nH]c(Cl)c(Cl)c1-n1c(C(=O)c2ccccc2O)cc(Cl)c1Cl |  | 5.94 µM (active) |
| CNCCc1c[nH]c2ccccc12 | -1.93% |  |
| CCCC[C@@H]1CC[C@H]2CCCC(CCC)N12 (stereo not given in full) | 4.94% |  |
| CCCCC[C@@H]1OC(=O)[C@@H](C)N(C)C(=O)[C@H](CCCCC)OC(=O)C(C)N(C)C(=O)[C@H](CCCCC)OC(=O)[C@@H](C)N(C)C(=O)[C@H](CCCCC)OC(=O)C(C)N(C)C1=O (stereo not given in full) |  | 8.38 µM (active) |
| CCC[C@H]1CC[C@H]2[C@H](C)CCC[C@H]2N1 | -11.9% |  |
| C/C=C1/CN2CC[C@]34C(=Nc5ccccc53)[C@@H]2C[C@@H]1[C@H]4C(=O)OC | -10% [at 76 µM] |  |
| CCN1C[C@]2(C)CC[C@@H](O)[C@]34C1[C@H](C[C@H]23)C12CCC(CC14)[C@](O)(CO)[C@H]2O (stereo not given in full) | -3.67% |  |
| CC[C@@H]1CN2CC[C@@]3(O)C(=Nc4cccc(OC)c43)[C@@H]2C[C@@H]1/C(=C\OC)C(=O)OC | -7.44% |  |
| CC[N@@+]1([O-])C[C@]2(C)CC[C@@H](O)[C@@]34C5C[C@H]6CC[C@@]5(C(C[C@H]23)C41)[C@H](O)[C@@]6(O)CO (stereo not given in full) | -10.1% |  |
| NCCc1ccccc1 | 0% |  |
| COc1ccc2c3c([nH]c2c1)C(C)=NCC3 | -11.7% |  |
| CO[C@@H](/C=C/CC/C=C/C(=O)O)[C@@H](O)[C@H](C)/C=C(\C)[C@@H](O)[C@H](C)C(=O)CCCC1CC(=O)NC(=O)C1 | -0.917% |  |
| CO[C@@H](/C=C/CC/C=C/C(=O)O)[C@@H](O)[C@H](C)[C@@H](O)/C(C)=C/[C@H](C)C(=O)CCCC1CC(=O)NC(=O)C1 | -0.934% |  |
| CN1C(=O)[C@]23CC4C(C)(C)[C@@]5(C[C@@]41CN2CC[C@@]3(C)O)C(=O)Nc1c5ccc2c1OC=CC(C)(C)O2 (stereo not given in full) | -13% |  |
| c1ccc2c3c([nH]c2c1)CNCC3 | -22% |  |
| CC1=CC2CC[C@@H]3[C@@H](C)C[C@H](C)[C@@H](C1)N23 (stereo not given in full) | 1.64% |  |
| COC(=O)C1=C2Nc3ccccc3[C@@]23CCN2CC(C(C)=O)C1C[C@H]23 (stereo not given in full) | -5.32% |  |
| CC(=O)N[C@H]1CCN2CCC[C@H]12 | 1.36% [at 85.4 µM] |  |
| CC=C1CN(C=O)[C@H]2C[C@@H]1[C@@H](C(=O)OC)[C@@]13CCOC21Nc1ccccc13 (stereo not given in full) | -4.03% |  |
| CCC(=O)CCCCC[C@@H]1NC(=O)[C@H]2CCCCN2C(=O)[C@H]([C@@H](C)CC)NC(=O)[C@H](Cc2cn(OC)c3ccccc23)NC1=O |  | 4.72 µM (active) |
| CCN1C[C@]2(C)CC[C@H](O)[C@]34C1C(C[C@H]23)[C@@]12CC[C@H](CC14)[C@](O)(COC(=O)c1ccc(OC)c(OC)c1)[C@H]2O (stereo not given in full) | -5.32% |  |
| CNCCc1ccc(O)cc1 | 0% |  |
| C[C@@H]1CC[C@@H](c2ccoc2)N2C[C@@]3(CC[C@@H]12)CS[C@@]1(CC[C@H]2[C@H](C)CC[C@@H](c4ccoc4)N2[C@@H]1O)C3 |  | 7.47 µM (active) |
| COc1ccc(C23Oc4cc(OC)cc(OC)c4[C@](O)([C@H](c4ccccc4)C2C(=O)NCCCCNC(=O)c2ccccc2)[C@@H]3O)cc1 (stereo not given in full) | -0.461% |  |
| CC1=CC(=O)C2=C(C)C[C@H](O)[C@@H]3[C@H](OC(=O)[C@@H]3C)[C@@H]12 | -14.5% |  |
| CO[C@H](c1ccccc1)[C@H]1NC(=O)C(C)NC(=O)C(C[C@@H](C)CO)N(C)C(=O)[C@@H](C(O)c2cn(C(C)(C)C3CO3)c3ccccc23)NC(=O)C(C(C)C=C(C)C)NC(=O)C(CC(C)C)N(C)C(=O)C(C(C)C)NC1=O (stereo not given in full) | -14.6% [at 22.9 µM] |  |
